In PubChem BioAssay AID1851 (National Center for Advancing Translational Sciences (NCATS), 2009):
Where “and” joins values, the source holds several entries; their conditions need not be identical. Identical values can stand only once. Hit rate of the full screen: of about 16,000 compounds, about 5,100 (32%) were called active. Not shown: some 25% with an inconclusive outcome. Some of the results follow. Unmarked numbers belong to inactive results. Calls follow the shape of the dose curve; as a rule, active = well fitted curve in the direction sought with a large enough effect; inconclusive = small, poorly fitted or top-dose-only effect, or effect the other way; inactive = no such curve, though single readings can be large or run the other way.

Target: Cytochrome P450 3A4 (Homo sapiens) (UniProt P08684)
Sequence (P08684 whole entry, looked up): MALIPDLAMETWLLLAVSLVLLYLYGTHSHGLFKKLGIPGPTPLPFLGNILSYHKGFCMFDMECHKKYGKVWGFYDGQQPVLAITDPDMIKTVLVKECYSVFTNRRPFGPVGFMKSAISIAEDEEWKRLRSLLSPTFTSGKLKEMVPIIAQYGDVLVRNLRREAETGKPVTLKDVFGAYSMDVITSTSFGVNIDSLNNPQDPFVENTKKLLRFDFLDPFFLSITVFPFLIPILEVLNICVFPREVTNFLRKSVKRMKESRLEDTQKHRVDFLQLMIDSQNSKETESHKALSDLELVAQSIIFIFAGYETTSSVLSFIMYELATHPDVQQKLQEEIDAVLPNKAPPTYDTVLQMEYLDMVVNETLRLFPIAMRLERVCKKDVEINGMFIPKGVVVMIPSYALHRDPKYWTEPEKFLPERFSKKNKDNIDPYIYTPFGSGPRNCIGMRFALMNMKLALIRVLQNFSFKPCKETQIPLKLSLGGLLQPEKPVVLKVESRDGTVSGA
Assay: Cytochrome panel assay with activity outcomes
Settings: recombinant CYP, pro-luciferin dealkylation, luminescence, p450-cyp3a4; series mostly up to 57.1 µM
% is scaled to controls: 0 for no effect and ±100 for the full control effect.

| SMILES | activity, negative = inhibition | AC50 |
| --- | --- | --- |
| CN1CC[C@@]2(CCCN(C(=O)Oc3ccccc3)C2)C1 |  | 12.6 µM (active) |
| COC(=O)NC/C=C\c1nc(CC/C=C\C(=O)O[C@H]2C[C@H]3CC(=O)O[C@@H](/C=C\CC(C)C)C[C@@H]4CC[C@H](C)[C@H](C[C@@H](OC)C[C@H](C2)O3)O4)co1 |  | 5.01 µM (active) |
| O=C1CC[C@@]2(O)[C@H]3Cc4ccc(O)c5c4[C@@]2(CCN3CC2CC2)[C@@H]1O5 | inactive |  |
| COc1ccc(C(=O)c2c(C)n(CCN3CCOCC3)c3cc(I)ccc23)cc1 |  | 5.01 µM (active) |
| C[C@@H](C(=O)OC1C[C@H]2CC[C@@H](C1)N2C)c1ccc(Br)cc1 (stereo partly specified) | inactive |  |
| CCCC[N+]12CCC(CC1)C(C(=O)c1cccs1)C2 (stereo unspecified) | inactive |  |
| Cc1ccc(-c2nc3ccccc3c(=O)n2-c2ncccc2C)cc1 | -6.07% [at 2.29 µM] |  |
| CC(N)Cc1ccccc1Sc1ccc(O)cc1 (stereo unspecified) | 13.2% [at 2.29 µM] |  |
| CC(C)(c1ccc(OC[C@@H]2CO2)cc1)c1ccc(OC[C@H]2CO2)cc1 | inactive |  |
| CC(NCc1ccc(Cl)cc1)C(O)c1ccccc1 (stereo unspecified) | inactive |  |
| O=C1Nc2ccc(I)cc2/C1=C/c1cc(Br)c(O)c(Br)c1 |  | 5.01 µM (active) |
| CN1C(=O)CCS(=O)(=O)[C@@H]1c1ccc(Cl)cc1 | inactive |  |
| CCCCCCN=Cc1c(O)n(C)c(=O)n(C)c1=O | 16.4% [at 2.29 µM] |  |
| Clc1ccccc1-c1cncnc1NCCc1cnc[nH]1 |  | 0.501 µM (active) |
| O=P(Nc1ccccc1)(Nc1ccccc1)Oc1cccc(Cl)c1 | -28.2% [at 2.29 µM] |  |
| CCCN[C@@H]1CCc2c(OC)cccc2[C@@H]1C | inactive |  |
| CC(=O)c1ccc2c(c1)N(CCCN(C)C)c1ccccc1S2 | inactive |  |
| O=[N+]([O-])c1cc([As](=O)(O)O)ccc1O | -2.7% [at 25.6 µM] |  |
| CCC1(CC)C(=O)C=CNC1=O | inactive |  |
| CSC([N-]/N=C/c1cccc(C)n1)=[S]=[Cu].CS[C@H]([S-])[N-]/N=C/c1cccc(C)n1 |  | 3.98 µM (active) |
| CC1=NN(c2ccc(S(=O)(=O)O)cc2C)C(=[OH+])[C@H]1N=Nc1cc(S(=O)(=O)O)ccc1C(=O)O.O.[Cr] | 12.6% [at 11.4 µM] |  |
| NCCCN1CCN(c2ccccc2)CC1 | -17.3% [at 11.4 µM] |  |
| O=c1[nH]c(=O)n(CCC2=CCCCC2)c(O)c1C=Nc1cccc(F)c1 | inactive |  |

| SMILES | activity, negative = inhibition | AC50 |
| --- | --- | --- |
| C=C(CC1(CNP(=O)(c2ccccc2)c2ccccc2)CC1)c1ccccc1 |  | 3.98 µM (active) |
| CCNC(=O)[C@@H]1O[C@@H](n2cnc3c(N)ncnc32)[C@@H](O)[C@H]1O | inactive |  |
| COC(=O)[C@@]1(Cc2ccc(F)cc2)[C@H]2c3cc(C(=O)N(C)C)[nH]c3C[C@H]2CN1C(=O)c1ccccc1 |  | 0.631 µM (active) |
| CC[N+](CC)(CCNC(=O)C(=O)NCC[N+](CC)(CC)Cc1ccccc1Cl)Cc1ccccc1Cl | inactive |  |
| CCCCCC[C@H]1C(=O)O[C@H](C)[C@H](NC(=O)c2cccc(NC=O)c2O)C(=O)O[C@@H](C)[C@H]1OC(=O)CC(C)C |  | 5.01 µM (active) |
| CC(C)[C@@]1(NC(=O)[C@@H]2C[C@H]3c4cccc5[nH]cc(c45)C[C@@H]3N(C)C2)O[C@]2(O)[C@H]3CCCN3C(=O)CN2C1=O | inactive |  |
| CCOP(=O)(OCC)c1nc(/C=C/c2ccccc2)oc1NCc1ccccc1 |  | 14.1 µM (active) |
| O=C(COc1ccc2ccccc2c1)N1CCN(CC2CC3C=CC2C3)CC1 (stereo unspecified) |  | 12.6 µM (active) |
| CC[C@]1(OC(=O)CN)C(=O)OCc2c1cc1n(c2=O)Cc2cc3ccccc3nc2-1 | -27% [at 11.4 µM] |  |
| C=C1CC[C@H](O)C/C1=C/C=C1\CCC[C@]2(C)[C@H]1CC[C@H]2[C@@H](C)CCCC(C)C | inactive |  |
| CCCN(CCC)[C@@H]1CCc2ccc(O)cc2C1 | inactive |  |
| CN1[C@@H]2CC[C@H]1CC(O)C2 (stereo partly specified) | inactive |  |
| COc1cccc(-n2c(O)c(C=NCCN3CCOCC3)c(=O)[nH]c2=O)c1 | inactive |  |
| CC(C)c1ccc2c(c1)c(SC(C)(C)C)c(CC(C)(C)C(=O)O)n2Cc1ccc(Cl)cc1 |  | 20 µM (active) |
| CN1CC[C@@]23c4ccccc4N[C@H]1[C@]21CCN(C)[C@@H]3Nc2ccccc21 | inactive |  |
| N=C(N)SCc1ccc(Cl)c2ccccc12 (tested in a mixture with another compound) | -2.18% [at 11.4 µM] and 15.2% [at 11.4 µM] |  |
| C[C@@H](COc1ccccc1)N(CCCl)Cc1ccccc1 | inactive |  |
| c1csc(CN2CC3(CCNCC3)C2)n1 | inactive |  |
| CC(O)(CS(=O)(=O)c1cccc(C(F)(F)F)c1)C(=O)Nc1cccc(C(F)(F)F)c1 (stereo unspecified) |  | 1.41 µM (active) |
| CNC(C)(C)Cc1ccccc1 | inactive |  |
| CCC1(C)CC(=O)NC(=O)C1 | inactive |  |
| c1cc(CN2CC3(CCNCC3)C2)ccn1 | inactive |  |
| CC(=O)OC1=CC2=CC[C@H]3[C@H]4CCC(=O)[C@@]4(C)CC(=O)[C@]3(S)[C@]2(C)CC1 | -29.7% [at 11.4 µM] |  |

| SMILES | activity, negative = inhibition | AC50 |
| --- | --- | --- |
| C[N+](C)(C)CCCCCCCCCC[N+](C)(C)C | inactive |  |
| COc1ccn(C)c(=O)c1C#N | inactive |  |
| CCCN(C/C=C\I)[C@@H]1CCc2ccc(O)cc2C1 | inactive |  |
| NCC[C@H](O)C(=O)N[C@H]1C[C@@H](N)[C@@H](O[C@H]2O[C@@H](CN)[C@@H](O)[C@@H](O)[C@@H]2N)[C@@H](O[C@H]2O[C@@H](CO)[C@@H](O)[C@@H]2O)[C@@H]1O | inactive |  |
| C[C@]1(C(=O)O)[C@@H]2CC[C@@H](O2)[C@@]1(C)C(=O)O | inactive |  |
| CC1(C)N=C(N)N=C(N)N1c1cccc(C(=O)Nc2ccc(S(=O)(=O)F)cc2)c1 | 17.5% [at 11.4 µM] |  |
| O=C(Oc1ccccc1)N1CCC2(CCCN(Cc3nccs3)C2)CC1 |  | 12.6 µM (active) |
| CSCC[C@@H](N)P(C)(=O)O | -8.04% [at 11.4 µM] |  |
| NCC1(CC(=O)O)CCCCC1 | inactive |  |
| N[C@H](Cc1c[nH]c2ccccc12)P(=O)(O)O | -2.01% [at 11.4 µM] |  |
| O=C(O)[C@@H](O)[C@@H](O)[C@@H]1[O][Sb][O][C@@H]1CO | -1.25% [at 11.4 µM] |  |
| C[N+]12CCC(CC1)[C@@H](OC(=O)C(O)(c1ccccc1)c1ccccc1)C2 | inactive |  |
| COc1cc(-c2ccc(=O)[nH]n2)ccc1OC(F)F | inactive |  |
| CCCCn1c(N)c(C(=O)NCc2cccs2)c2nc3ccccc3nc21 | -29.4% [at 2.29 µM] |  |
| CCC/C=C(\CCC)C(NP(=O)(c1ccccc1)c1ccccc1)c1ccccc1 (stereo unspecified) |  | 6.31 µM (active) |
| Cc1o[nH]c(=O)c1C[C@@H](N)C(=O)O | inactive |  |
| NC(=O)CN1CCCC1=O | inactive |  |
| C[C@]12N[C@@H](Cc3ccccc31)c1ccccc12 | inactive |  |
| c1csc(CN2CCCC3(CCNCC3)C2)n1 | inactive |  |
| COC(=O)N1CCC2(CCN(CC(C)C)CC2)CC1 | inactive |  |
| C=CCn1c(O)c(C(CC)=NC2CC2)c(=O)[nH]c1=O | -14.9% [at 2.29 µM] |  |
| CC(C)c1nccn1Cc1ccc(Cl)cc1Cl | -9.57% [at 11.4 µM] |  |
| O=c1cc(-c2ccc(O)cc2)oc2c([C@H]3O[C@@H](CO)[C@@H](O)[C@@H](O)[C@@H]3O)c(O)cc(O)c12 | inactive |  |

| SMILES | activity, negative = inhibition | AC50 |
| --- | --- | --- |
| CN1C2C=C3C(C#N)=C(N)C(C#N)(C#N)[C@H](c4c(F)cccc4F)[C@H]3C1CC2 (stereo partly specified) |  | 4.47 µM (active) |
| CN1CCN(c2cc(N3CCCC3)c([N+](=O)[O-])cc2F)CC1 | inactive |  |
| CC(C)c1ccc(C(c2c(O)c3ccccc3oc2=O)c2c(O)c3ccccc3oc2=O)cc1 | -28.5% [at 11.4 µM] |  |
| COC(=O)[C@H]1C(=O)c2ccccc2O[C@@](C(=O)OC)(c2ccccc2)[C@@H]1c1ccccc1 |  | 3.98 µM (active) |
| CC[C@H](Oc1ccc(Cl)cc1)C(=O)OC1C[C@H]2CC[C@@H](C1)N2C (stereo partly specified) | inactive |  |
| O=c1[nH]cnc2[nH]cc(CN3CCCCC3)c12 | -10.7% [at 11.4 µM] |  |
| CC[N+](CC)(CCCNC1=CC(=O)C(NCCC[N+](CC)(CC)Cc2ccccc2)=CC1=O)Cc1ccccc1 | inactive |  |
| C[C@@H]1O[C@@H](O[C@H]2C[C@@H](O)[C@@]3(CO)[C@H]4[C@H](O)C[C@]5(C)[C@@H](C6=CC(=O)OC6)CC[C@]5(O)[C@H]4CC[C@@]3(O)C2)[C@@H](O)[C@H](O)[C@H]1O | 10.6% [at 11.4 µM] |  |
| C[C@]12CCC3c4ccc(OCC(=O)O)cc4CCC3C1CCC2=O (stereo partly specified) | -8.48% [at 11.4 µM] |  |
| C[C@H](NC(C)(C)C)C(=O)c1cccc(Cl)c1 | inactive |  |
| CC1=CC(=O)C2=C(C)C[C@@H](O)[C@@H]3[C@@H](OC(=O)[C@H]3C)[C@H]12 | inactive |  |
| COc1ccc2[nH]cc(CCN(C)C)c2c1 | inactive |  |
| N[C@@H](Cc1ccccc1)P(=O)(O)O | -2.63% [at 11.4 µM] |  |
| CCCCc1ccc(C(=O)O)nc1 | inactive |  |
| CC(C)CN1CC2(CCN(C(=O)c3ccncc3)CC2)C1 | inactive |  |
| O=C(O)CCCC[C@H]1SC[C@H]2NC(=O)N[C@@H]21 | inactive |  |
| CC(=O)OCC(=O)[C@@H]1CC[C@H]2[C@H]3CC[C@H]4C[C@@H](O)CC[C@]4(C)[C@@H]3C(=O)C[C@@]12C | -27.9% [at 25.6 µM] |  |
| NC[C@H](O)c1ccc(O)cc1 | inactive |  |
| O=C(O)Cc1ccc([N+](=O)[O-])cc1[N+](=O)[O-] | -8.12% [at 11.4 µM] |  |
| CC(C)c1c(CN(C)[C@@H](C)Cc2ccccc2)n(C)n(-c2ccccc2)c1=O |  | 3.98 µM (active) |
| O=C(Oc1ccc(S(=O)(=O)F)cc1F)c1ccccc1Cl | -5.64% [at 11.4 µM] |  |
| NC(=O)CI |  | 0.0631 µM (active) |
